Among the data in PubChem BioAssay (NCI) are growth inhibition values, retold here.

Compounds without any hit were thinned out: in the full panel of roughly 79,000, 15% have a hit. Values without a mark were called inactive. The source made the active and inactive calls. No stated cut-off is given here; in the data, active means growth inhibition above about 70%; inactive means the rest.

Experiment [1] is described as follows: NCI Yeast Anticancer Drug Screen. Data for the rad50 strain (AID 155).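 Further: 0% = growth of vehicle-only cultures of the same strain.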 To be noted: S. cerevisiae rad50 strain growth inhibition; at 50.0 µM; active compounds read high. An outline of the steps:
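Compounds were tested on a yeast strain with an engineered DNA damage repair alteration; the reported value is growth inhibition normalised to vehicle treatment.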

A short description of experiment [2]: NCI Yeast Anticancer Drug Screen. Data for the mec2-1 strain (AID 157). To be noted: S. cerevisiae mec2-1 strain, at 50.0 µM, active compounds read high. An outline of the steps: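 mec2-1 yeast strain, carrying an alteration in DNA damage repair or cell cycle control, was exposed to compounds; growth inhibition was measured relative to vehicle-treated controls.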

The nature of experiment [3]: NCI Yeast Anticancer Drug Screen. Data for the sgs1 mgt1 strain (AID 161).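 Further: 0% = growth of cultures given vehicle only.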 To be noted: S. cerevisiae sgs1 mgt1 strain, at 50.0 µM, active compounds read high. The method, boiled down:
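Compounds are added to genetically altered yeast, and growth is compared with cultures given vehicle alone to give percent inhibition.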

Experiment [4] is described as follows: NCI Yeast Anticancer Drug Screen. Data for the cln2 rad14 strain (AID 165).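 Further: 0% = growth equal to vehicle treated cultures.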 To be noted: S. cerevisiae cln2 rad14 strain, at 50.0 µM, active compounds read high. An outline of the steps:
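Yeast carrying cln2 and rad14 alterations (cell cycle control and DNA damage repair) were exposed to compounds. Growth inhibition was measured against vehicle-treated controls.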

Experiment [5] is described as follows: NCI Yeast Anticancer Drug Screen. Data for the bub3 strain (AID 167). To be noted: S. cerevisiae bub3 mutant strain, at 50.0 µM, active compounds read high. The method, boiled down: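 Growth of a checkpoint-deficient yeast mutant is measured after compound exposure. Values represent inhibition relative to vehicle.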
A short description of experiment [6]: NCI Yeast Anticancer Drug Screen. Data for the mlh1 rad18 strain (AID 175). To be noted: S. cerevisiae mlh1 rad18 strain growth inhibition; at 50.0 µM; active compounds read high. An outline of the steps: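 Growth inhibition of the yeast strain was measured after compound exposure and expressed relative to vehicle-treated controls. The strain carries defined defects in DNA damage repair.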

On to `CN1CCN(C(=S)N(C(=O)c2ccco2)c2ccccc2)CC1`, for which the growth inhibition in experiment [1] is -57.8%; in experiment [2], -44.3%; in experiment [3] it was -22.6%; in experiment [4] it was -2.4%; in experiment [5], -0.1%; in experiment [6] it was -37.9%.
Regarding `CCCCCCC[CH2][Sn]1([CH2]CCCCCCC)[O]C(=O)c2cccnc2[O]1`, the growth inhibition in experiment [1] is 27.4%; in experiment [2], 7.3%; in experiment [3], 13.2%; in experiment [4], 10.3%; in experiment [5], 17.2%; in experiment [6], 19.8%.
In the case of `CN=C1C=C(/N=C2/C=C(N/C(=C\C#N)C(C)(C)O)OC2(C)C)OC1(C)C`, the growth inhibition is -10.6% in experiment [1]; -5.3% in experiment [2]; 13.6% in experiment [3]; 7.1% in experiment [4]; 23.9% in experiment [5]; 28.6% in experiment [6].
Turning to `Nc1cc(Cc2ccccc2)ccc1O`, the growth inhibition in experiment [1] is 42.5%; in experiment [2], 25.8%; in experiment [3], 58.8%; in experiment [4], 18.8%; in experiment [5], 31.2%; in experiment [6], 46.7%.
On to `CC1(C2=CCCCC2)CCC(=O)NC1=O` (stereo not given), for which the growth inhibition in experiment [1] is -6.35%; in experiment [2], 10.6%; in experiment [3], 0.2%; in experiment [4] it was 35.2%; in experiment [5], 14.1%; in experiment [6] it was 28.8%.
Consider `O=C1NCC2Cc3ccccc3C(c3ccccc3)=C12` (stereo not given), for which the growth inhibition in experiment [1] is -1.6%; in experiment [2] it was -1.1%; in experiment [3] it was 5.6%; in experiment [4] it was -6.15%; in experiment [5] it was -3.9%; in experiment [6] it was -4.25%.
For the molecule `O=C(c1ccccc1)C1CCCCC1`, the growth inhibition is 1.05% in experiment [1]; -3.65% in experiment [2]; -6.25% in experiment [3]; 6.45% in experiment [4]; 4.4% in experiment [5]; -3.7% in experiment [6].
Consider `OC(CN1CCCCC1)c1ccncc1` (stereo not given), for which the growth inhibition was 0.5% in experiment [1]; -24.8% in experiment [2]; -8.4% in experiment [3]; -0.9% in experiment [4]; 1% in experiment [5]; 1.4% in experiment [6].
For `CC1OC(n2ccc(NC(=O)c3ccc(NC(=O)C(C)(N)CO)cc3)nc2=O)CCC1OC1OC(C)C(N(C)C)C(O)C1O` (stereo not given), the growth inhibition was 30.4% in experiment [1]; -0.8% in experiment [2]; 6.05% in experiment [3]; 6% in experiment [4]; 1.75% in experiment [5]; 28.8% in experiment [6].
Regarding `O=C1CN(c2ccccc2)Cc2nc(Cl)ccc2N1`, the growth inhibition was 39.9% in experiment [1]; 7.45% in experiment [2]; 24.4% in experiment [3]; 17.4% in experiment [4]; 3.55% in experiment [5]; 72.5% (active) in experiment [6].
In the case of `CC(C)CCCC(C)C1CCC2C3CC=C4CC(O[N+](=O)[O-])CCC4(C)C3CCC12C` (stereo not given), the growth inhibition in experiment [1] was -24.8%; in experiment [2], -6%; in experiment [3] it was -17.1%; in experiment [4], -13.8%; in experiment [5], -5.15%; in experiment [6] it was 17.9%.
As to `c1ccc(C2=NCCN2)nc1`, the growth inhibition was 8.1% in experiment [1]; 0.9% in experiment [2]; -5.7% in experiment [3]; -1.15% in experiment [4]; 0.65% in experiment [5]; 6.55% in experiment [6].
`O=C(/C=C/c1ccc(OCc2ccccc2)c(OCc2ccccc2)c1)OCc1ccccc1`: the growth inhibition in experiment [1] was -12%; in experiment [2], -9.65%; in experiment [3] it was -5.15%; in experiment [4], -33.9%; in experiment [5], -3.45%; in experiment [6], -34.8%.
Consider `CCn1nc(C(=O)O)c(=O)c2cc3c(cc21)OCO3`, for which the growth inhibition was 8.1% in experiment [1]; 7.2% in experiment [2]; -9.85% in experiment [3]; -15.7% in experiment [4]; -3.9% in experiment [5]; 7.4% in experiment [6].
For `O=C(/C=C/c1ccccc1)CC1OC(=O)c2ccccc21` (stereo not given), the growth inhibition is 14.3% in experiment [1]; -15.9% in experiment [2]; 10.3% in experiment [3]; 23.1% in experiment [4]; 3.15% in experiment [5]; -20.9% in experiment [6].
Regarding `C/C(N)=N/C(=O)OCCOC(=O)/N=C(\C)N`, the growth inhibition in experiment [1] is -2.25%; in experiment [2], 8.3%; in experiment [3], -9.35%; in experiment [4], -5.3%; in experiment [5], 15%; in experiment [6] it was 1.9%.
Turning to `O=C1OC(=O)C2C1C1c3ccccc3C2(Br)c2ccccc21` (stereo not given), the growth inhibition was -3.15% in experiment [1]; 13.7% in experiment [2]; -0.45% in experiment [3]; -6.05% in experiment [4]; 3.55% in experiment [5]; 7.65% in experiment [6].
As for `NC1(C(=O)O)CC(O)(c2ccccc2)C(O)(c2ccccc2)C1` (stereo not given), the growth inhibition was -22.5% in experiment [1]; -6.1% in experiment [2]; -10% in experiment [3]; 6.2% in experiment [4]; 3.75% in experiment [5]; -9.5% in experiment [6].
For the molecule `CCN(CC)Cc1cc(N=Nc2cccc3ccccc23)c2ccccc2c1O`, the growth inhibition in experiment [1] is 31.6%; in experiment [2], 11.4%; in experiment [3] it was 30.1%; in experiment [4] it was 24.9%; in experiment [5], -3.15%; in experiment [6] it was 35.7%.
Take `COc1cc(C(Nc2ccccn2)c2cc3c(cc2O)OCO3)cc(OC)c1O` (stereo not given): the growth inhibition in experiment [1] was 28.2%; in experiment [2] it was 46.5%; in experiment [3], 39.3%; in experiment [4], 30.9%; in experiment [5], 15.7%; in experiment [6], 24.2%.
